# Data: the supplement of paper PMC12340641
# Structures can show the parent of a compound that is named as a salt. ± gives the standard deviation of the averaged measurements.
# Legend:
# [1] = biological target: IKZF1 (dCK*-IKZF1 fusion in HEK293FT) (UniProt Q13422); test: inhibition of IKZF1 HTRF signal (DMSO = 0%, pomalidomide 10 uM = 100%); higher = lower IKZF1 protein level; settings: compound concentration: 5 uM, overnight (~20 h)
# In short: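 After overnight treatment at 37 °C with 5 μM compound in single wells, HEK293FT cells (2000/well, 384-well) stably expressing an IKZF1 fusion were lysed for 30 min at room temperature. A commercial HTRF total-IKZF1 antibody kit was incubated with the lysate overnight, and the time-resolved FRET ratio at 665/620 nm was corrected for background. Data are given as percent inhibition of IKZF1 signal relative, on each plate, to vehicle and a reference degrader, set at 0% and 100% respectively.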
# [2] = system: HEK293FT dCK*-only; test: relative growth in counter assay (no AraC = 100%, AraC + DMSO = 0%); higher = more growth rescue independent of IKZF1; settings: compound concentration: 5 uM; AraC concentration: 0.3 uM; overnight pretreatment + 4 days AraC
# In short: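 Counter assay in HEK293FT cells expressing dCK* alone (300/well, 384-well). Cells received 5 μM compound 2 h after seeding, then after overnight at 37 °C a nucleoside suicide substrate at 0.3 μM plus medium for 4 days. On day 5, Hoechst 33342-stained nuclei were counted by imaging. Relative growth was normalised per plate to wells without suicide substrate (100%) and substrate plus vehicle (0%).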
# [3] = system: HEK293FT dCK*-IKZF1; test: relative growth recovery (pomalidomide 10 uM = 100%, DMSO = 0%); higher = more growth rescue (IKZF1 fusion degradation); settings: compound concentration: 5 uM; AraC concentration: 0.3 uM; overnight pretreatment + 4 days AraC
# In short: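 HEK293FT cells stably expressing a dCK*-IKZF1 fusion (300/well, 384-well) received 5 μM compound 2 h after seeding. After overnight at 37 °C they received a nucleoside suicide substrate at 0.3 μM plus medium for 4 days. On day 5, Hoechst 33342-stained nuclei were counted by whole-well imaging. Growth recovery was normalised per plate to a reference degrader (100%) and vehicle (0%); values are means of duplicates run on different days.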
# Sequence of IKZF1 (dCK*-IKZF1 fusion in HEK293FT) (Q13422 whole entry, looked up, the tested form may be a part): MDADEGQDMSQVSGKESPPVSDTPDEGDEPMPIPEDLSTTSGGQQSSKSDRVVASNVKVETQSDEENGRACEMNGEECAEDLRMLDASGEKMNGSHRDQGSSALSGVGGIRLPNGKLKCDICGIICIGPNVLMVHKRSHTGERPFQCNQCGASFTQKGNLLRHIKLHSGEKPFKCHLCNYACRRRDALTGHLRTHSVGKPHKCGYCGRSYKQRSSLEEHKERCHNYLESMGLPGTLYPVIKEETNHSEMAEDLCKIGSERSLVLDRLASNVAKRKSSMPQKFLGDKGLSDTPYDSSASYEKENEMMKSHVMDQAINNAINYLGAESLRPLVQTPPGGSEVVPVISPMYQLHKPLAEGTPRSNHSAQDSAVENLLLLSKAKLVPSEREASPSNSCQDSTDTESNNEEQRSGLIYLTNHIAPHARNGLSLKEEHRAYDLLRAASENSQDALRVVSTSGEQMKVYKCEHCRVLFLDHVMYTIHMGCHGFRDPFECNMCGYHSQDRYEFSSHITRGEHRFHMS
Compound,inhibition of IKZF1 HTRF signal [1] [%],relative growth in counter assay [2] [%],relative growth recovery [3] [%]
CCOC(=O)c1ccc(N)cc1,16.4,-10.5,-2.68
CC(=O)[C@]1(O)Cc2c(O)c3c(c(O)c2[C@@H](O[C@H]2C[C@H](N)[C@H](O)[C@H](C)O2)C1)C(=O)c1ccccc1C3=O [Idarubicin HCl],11.7,-34.2,-13
CN(C)c1ccc(/C=C2\C(=O)Nc3ccccc32)cc1,-36.5,-9.78,2.52
C[C@@H]1CC2C3CCC4=CC(=O)C=C[C@]4(C)[C@@]3(F)[C@@H](O)C[C@]2(C)[C@H]1C(=O)CO (stereo partly specified),19.4,-5.74,-0.19
COc1cc([C@@H]2c3cc4c(cc3[C@@H](O[C@@H]3O[C@@H]5COC(c6cccs6)O[C@H]5[C@H](O)[C@H]3O)[C@H]3COC(=O)C23)OCO4)cc(OC)c1O (stereo partly specified) [Teniposide],-45.1,-34.3,-12.5
Oc1cc2c(cc1O)[C@@H]1c3ccc(O)c(O)c3OC[C@]1(O)C2 [Hematoxylin (Hydroxybrazilin)],-6.3,-6.89,-1.47
CCCCCNC(=N)N/N=C/c1c[nH]c2ccc(OC)cc12,-1.99,-5.1,-2.16
Clc1ccc(C(Cn2ccnc2)OCc2csc3c(Cl)cccc23)c(Cl)c1 (stereo unspecified) [Sertaconazole],-18.6,3.66,1.54
S=C=Nc1ccc(N=C=S)cc1,20.8,3.25,-1.61
COC(=O)C1=C(C)NC(C)=C(C(=O)OC(C)C)C1c1cccc2nonc12 (stereo unspecified) [isradipine],-28.6,-4.67,1.6
O=C(O)c1ccccc1Nc1ccc(CCc2ccc(Cl)c(Cl)c2)cc1,-23.6,8.33,0.125
O=C(CCCCCCC(=O)NO)NO,-47.9,-7.76,-0.655
NC(=O)N/N=C/c1ccc([N+](=O)[O-])o1,-34.9,-3.72,-4.82
O=C(O)c1cc(/N=N/c2ccc(O)c(C(=O)O)c2)ccc1O,-32.5,-4.73,3.38
Oc1c(CN2CCCC2)cc(COCc2ccccc2)c2cccnc12,-11.1,-34.9,-13.4
CC[C@H](CO)Nc1nc(NCc2ccc(-c3ccccn3)cc2)c2ncn(C(C)C)c2n1,8.26,-34.5,-12.2
COc1cc([C@@H]2c3cc4c(cc3[C@@H](O[C@@H]3O[C@@H]5CO[C@@H](C)O[C@H]5[C@H](O)[C@H]3O)[C@H]3COC(=O)[C@H]23)OCO4)cc(OC)c1OP(=O)(O)O [Etoposide phosphate],-12.6,-33.9,-13
CN1CCN(c2ncc(-c3cc(Cl)cc(Cl)c3Cl)c(N)n2)CC1 [sipatrigine],11.5,5.22,2.4
CC(C)(C)c1cc(O)c(C(C)(C)C)cc1O,-31.7,-0.82,-0.575
Oc1cc(O)c2cc(O)c(-c3cc(O)c(O)c(O)c3)[o+]c2c1 [delphinidin],43.4,-7.27,-1.78
OCCCNc1cc(-c2ccnc(Nc3cccc(Cl)c3)n2)ccn1,14.5,-34.4,-12.8
C=CC(=O)Nc1cccc(Oc2nc(Nc3ccc(N4CCN(C)CC4)cc3)nc3ccsc23)c1 [Olmutinib],-18.2,-23.3,-7.07
COc1ccccc1Oc1c(NS(=O)(=O)c2ccc(C)cn2)nc(-c2ccncc2)nc1OC [Avosentan],-39.7,-4.67,-1.19

Compound,inhibition of IKZF1 HTRF signal [1] [%],relative growth in counter assay [2] [%],relative growth recovery [3] [%]
Cc1cccc(C)c1NC(=O)C(C)N (stereo unspecified) [Tocainide],20.5,-12.9,-3.04
COc1ccc(NS(=O)(=O)c2ccc(N)cc2)nn1,-33.3,-4.98,-1.8
CN1CCN(C2=Nc3ccccc3Sc3ccc(Cl)cc32)CC1 [Clothiapine],23.7,0.53,0.605
c1ccc(C(NCCNC(c2ccccc2)c2ccccc2)c2ccccc2)cc1,-1.32,3.27,3.32
Nc1nc(N)c2nc(-c3ccccc3)c(N)nc2n1,3.18,-11,-5.46
Cc1cc(NC(=O)C(c2ccccc2)N2CCCc3ccccc32)no1 (stereo unspecified),-21.4,-9.71,1.48
CC/C(=C(\c1ccc(O)cc1)c1ccc(OCCN(C)C(=O)COCCOCCOCCOc2cccc(C(=O)c3csc([C@@H]4CCCN4C(=O)[C@@H](NC(=O)[C@H](C)NC)C4CCCCC4)n3)c2)cc1)c1ccccc1,13.9,-31.8,-11.5
CCCSc1ccc2[nH]c(NC(=O)OC)nc2c1 [Albendazole],3.53,6.7,-0.675
CC(C)n1nc(-c2ccc3oc(N)nc3c2)c2c(N)ncnc21,83.3,-33.3,-12.4
COc1cccc2c1C(=O)c1c(O)c3c(c(O)c1C2=O)C[C@@](O)(C(=O)CO)C[C@@H]3O[C@H]1C[C@H](N)[C@H](O[C@@H]2CCCCO2)[C@H](C)O1 [Pirarubicin],37.3,-33.8,-13.1
Oc1cccc2cc3cccc(O)c3c(O)c12 [dithranol],-46.9,3.52,-0.86
COc1cc(CN(CCN)C(=O)c2cccs2)ccc1OCc1ccccc1,-24.8,7.03,0.355
O=C(Nc1ccc(Cl)nc1)c1ccc(Cl)cc1,-32.9,4.25,3.85
O=C(Nc1nc(-c2cc(Cl)cs2)c(N2CCN(C3CCCCC3)CC2)s1)c1cnc(N2CCC(C(=O)O)CC2)c(Cl)c1 [Avatrombopag],-35.6,-3.51,1.31
CN[C@H]1CC[C@@H](c2ccc(Cl)c(Cl)c2)c2ccccc21 [Sertraline HCl],18.8,-7.81,-6.62
COc1cccc2c(O)c3c(O)c4c(c(O)c3c(O)c12)=C(O[C@H]1C[C@H](N)[C@H](O)[C@H](C)O1)C[C@](O)(C(=O)CO)C=4 [Doxorubicin HCl],40.1,-34.4,-13.4
O=C(OOC(=O)c1ccccc1)c1ccccc1,-35.6,-0.7,1.32
O=c1c(O)c(-c2cc(O)c(O)c(O)c2)oc2cc(O)cc(O)c12 [Myricetin (Cannabiscetin)],18.8,-1.64,-0.905
OCCN1CCN(CCCN2c3ccccc3Sc3ccc(Cl)cc32)CC1 [Perphenazine],0.695 ± 0.86,7.41 ± 5.6,2.98 ± 1
OCCN1CCN(CCCN2c3ccccc3Sc3ccc(C(F)(F)F)cc32)CC1 [Fluphenazine  HCl],-52.5,15.7,5.51
O=C1OCCN1/N=C/c1ccc([N+](=O)[O-])o1,-32.5,-3.23,-3.37
CCn1c(=O)[nH]c2ccccc21,-34.6,-8.57,0.15
CCC1/C=C(\C)CC(C)CC(OC)C2OC(O)(C(=O)C(=O)N3CCCCC3C(=O)OC(/C(C)=C/C3CCC(O)C(OC)C3)C(C)C(O)CC1=O)C(C)CC2OC (stereo unspecified) [Ascomycin (FK520)],4.12,22.2,13.5

Compound,inhibition of IKZF1 HTRF signal [1] [%],relative growth in counter assay [2] [%],relative growth recovery [3] [%]
CC(CN(C)C)CN1c2ccccc2Sc2ccccc21 (stereo unspecified) [trimeprazine],15.3,7.5,-1.37
CN1CCCCC1CCN1c2ccccc2Sc2ccc(S(C)=O)cc21 (stereo unspecified) [mesoridazine besylate],-49.8,10.8,-0.555
CC(C)c1ccc(-c2cc(=O)c3ccccc3o2)cc1,-25.6,-5.2,0.225
CCCCCCCC[N+](C)(C)Cc1ccccc1 [benzyldimethyloctylammonium],-57.3,4.74,5.02
c1ccc(CNc2nc(NCc3ccccc3)c3ccccc3n2)cc1,-15.7,-18.5,-4.85
CCC(=O)O[C@@H]1CC(=O)O[C@H](C)C/C=C/C=C/[C@H](OC(C)=O)[C@H](C)C[C@H](CC=O)[C@H](O[C@@H]2O[C@H](C)[C@@H](O[C@H]3C[C@@](C)(OC(C)=O)[C@@H](OC(=O)CC)[C@H](C)O3)[C@H](N(C)C)[C@H]2O)[C@H]1OC [Midecamycin Acetate],-24.1,2.69,0.995
CCCCCCCCNC(C)C(O)c1ccc(SC(C)C)cc1 (stereo unspecified),-32.8,7.28,-0.84
Cc1coc2c1C(=O)C(=O)c1c-2ccc2c1CCCC2(C)C [Tanshinone IIA (Tanshinone B)],18.3,5.29,0.345
COc1cc(OC)c(/C=C2/C(=O)Nc3ccccc32)c(OC)c1,-15.9,-33.5,-11.3
O=c1c(O)c(-c2ccc(O)c(O)c2)oc2cc(O)ccc12 [Fisetin (Fustel)],11.3,-3.66,-3.06
COc1cc(NS(=O)(=O)c2ccc(N)cc2)nc(OC)n1,-24.5,-0.83,-4.54
COc1ccc(-c2ccc3c(N4CCOC[C@@H]4C)nc(N4CCOC[C@@H]4C)nc3n2)cc1CO,50,-33.9,-13.8
C[C@@H]1CC(=O)NN=C1c1ccc(NN=C(C#N)C#N)cc1,-27.1,11.2,-2.62
c1ccc(C(NCc2cccnc2)(c2ccccc2)c2ccccc2)cc1,-26.2,3.05,-0.7
CNCCC(Oc1ccc(C(F)(F)F)cc1)c1ccccc1 (stereo unspecified),-36.8,6.85,0.235
Clc1ccc(C(Cn2ccnc2)OCc2c(Cl)cccc2Cl)c(Cl)c1 (stereo unspecified) [Isoconazole nitrate (Travogen)],-10.4,0.7,-3.42
CCN(CC)CCOc1ccccc1C(=O)CCc1ccccc1 [etafenone],11,2.17,-1.08
C[n+]1c2cc(N)ccc2cc2ccc(N)cc21.Nc1ccc2cc3ccc(N)cc3nc2c1 [Acriflavine hydrochloride],6.76,-35.7,-14
Cc1ccc(S(=O)(=O)NC(=O)NN2CCCCCC2)cc1,-31.1,0.45,-2.75
Nc1cccc2c1C(=O)N(C1CCC(=O)NC1=O)C2=O (stereo unspecified) [Pomalidomide],92.7,2.03,81.4
Cc1ccc2c(Cl)cc(Cl)c(O)c2n1,14,-5.48,0.855
